Mdm2-MdmX inh: inhibitors of human Mdm2/MdmX interaction | hit rate 3% among 330,000 | SaOS-2 split-luciferase Mdm2/MdmX complementation, luminescence | O15151+Q00987 | inhibition, % at 8 µM;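 active means inhibition of at least 50% at 8 µM in the primary screen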
aSyn UTR inh: 5' untranslated region of α-synuclein, MLPCN primary screen; alpha-synuclein 5'UTR reporter, inhibitor activity; inhibition, % (tested at 7.5 µM); hit rate 0.82% among 300,000; AID 1813; in the data active means inhibition above about 60%;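 further: H4 neuroglioblastoma cells stably carrying SNCA 5'UTR luciferase fusion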
Beta cell apopt: blocks beta cell apoptosis | INS-1E cytokine-induced death, ATP luminescence, 48 h; percent of positive-control rescue, neutral wells zero | protection from apoptosis, % (concentration not given with the values) | hit rate 0.8% among 300,000 | AID 435005;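 active means Every replicate reaches about 75%, or at least half do and their mean reaches it too, limit read from the data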;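 further: higher means more ATP so stronger rescue from cytokine killing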
A1 inh: inhibitors of the anti-apoptotic protein A1, read as caspase activation; caspase activation, % (concentration not given with the values); MEF A1-2A-BIM cells, Caspase-Glo 3/7 luminescence, 3 h; percent of clofoctol response, vehicle zero; hit rate 0.066% among 330,000;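 active means over half of replicate activation scores above 10%, or exactly half above 10 with the replicate mean above 10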
CSC inhib: blocks cancer stem cells; cancer stem cell-like cells viability, luminescence; inhibition, % at 7.5 µM; hit rate 1.1% among 300,000; in the data active means inhibition above about 75%; tested in HMLE shEcad cells
Mdm2-MdmX conf: human Mdm2/MdmX binding inhibition, confirmed. inhibition, % at 8 µM. shares compounds with Mdm2-MdmX inh. hit rate 55% among 10,000. AID 489028. luminescent assay; in the data active means inhibition above about 40%
Full FLuc ctr: full-length luciferase inhibition in Mdm2/MdmX counter-screen. AID 504607. SaOS-2 full-length luciferase counterscreen, luminescence. shares compounds with Mdm2-MdmX inh. hit rate 77% among 6,200. inhibition, % at 8 µM;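 active means mean inhibition at 8 µM reaching about 37%, which flags the compound as non-specific, limit read from the data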;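 further: p53-null SaOS-2 cells with luciferase driven by a doxycycline-inducible promoter; compound on cells about two nights before reading with doxycycline added after day one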
Hits are given with their value; - = inactive; ? = inconclusive; . = no result shown. The list is not random: actives were taken first. Their share in the collection is about 4.1%.

SMILES | Mdm2-MdmX inh | aSyn UTR inh | Beta cell apopt | A1 inh | CSC inhib | Mdm2-MdmX conf | Full FLuc ctr
O=C(c1cccc(COc2cccc3ccccc23)c1)N1CCCC1 | 50 | - | - | - | - | - | .
N#Cc1c2ccc(O)cc2n2ccccc12 | 76 | - | - | - | - | 73 | -
COc1ccc(-c2cc(C(=O)N(C)Cc3ccccc3F)c3ccccc3n2)cc1OC | 70 | - | - | - | - | - | 105
Cc1cc(Nc2ccccc2Cl)nc(-c2ccccc2O)n1 | - | - | - | ? | - | . | .
Cc1cc(-c2ccc(C)c(S(=O)(=O)NCc3ccc(Br)cc3)c2)on1 | 64 | - | - | - | - | 52 | 42
O=C(NCc1ccccc1)C1=C[C@H](c2csc3ccccc23)C[C@H](OCc2ccc(CO)cc2)O1 | 54 | - | - | ? | - | - | 59
CC1(NC(=O)/C=C/c2nc3ccccc3s2)CCS(=O)(=O)C1 (stereo not given) | - | . | - | - | - | . | .
c1csc(CNc2ncnc3ccc(-c4ccoc4)cc23)c1 | 65 | . | - | - | - | 66 | -
Cc1ccc(C)c(N2CCN(C(=O)c3ccc4nsnc4c3)CC2)c1 | - | - | - | - | - | . | .
COc1ccc(-c2cc(C)no2)cc1S(=O)(=O)Nc1ccccc1 | 55 | - | - | - | - | 67 | 63
Oc1ccccc1Nc1nc(NCc2ccco2)c2ccccc2n1 | - | - | - | - | . | . | .
CCc1nc2ccccc2c(C(=O)OCC(=O)Nc2ccc(S(=O)(=O)N3CCOCC3)cc2)c1C | - | - | - | - | - | . | .
COc1cc(/C=C/C(=O)O)cc(S(=O)(=O)Nc2ccc(S(=O)(=O)N3CCCCC3)cc2)c1OC | - | . | . | . | . | . | .
Cc1cc(NC(=O)c2ccc3c(c2)OCCO3)ccc1NC(=O)c1cc2ccccc2o1 | - | - | - | - | - | . | .
COc1cc(C2CC(=O)c3cnc(NC(=O)c4ccco4)nc3C2)cc(OC)c1OC (stereo not given) | - | - | - | - | - | . | .
CCc1ccc(CCC(=O)Nc2sc3c(c2C#N)CCCC3)o1 | 50 | - | - | - | - | 68 | 83
Cc1cc(C)c2nc(N3CCC(C(=O)NCCCN4CC(C)CC(C)C4)CC3)sc2c1 (stereo not given) | 97 | - | - | - | - | 76 | -
CCC(OC(=O)c1ccco1)C(=O)NCc1ccc2c(c1)OCO2 (stereo not given) | - | - | - | - | - | . | .
COc1ccc2nc(Nc3nc(CSc4nnnn4-c4ccccc4)cc(=O)[nH]3)nc(C)c2c1 | - | - | - | - | - | . | .
CCN(CC)c1ccc2cc(-c3nc4ccccc4[nH]3)c(=O)oc2c1 | 67 | - | ? | - | - | 47 | 45
O=C(Nc1cccc(Cl)c1)Nc1ccc(Br)cc1F | 81.5 | - | . | - | . | 80.0 | 54.8
O=C(O)c1ccccc1OC(C(=O)Nc1cc(Cl)cc(Cl)c1)c1ccccc1 (stereo not given) | 76.5 | - | - | - | - | - | .
COc1c(Br)cc(Br)cc1/C=N/NC(=O)c1ccncc1 | - | - | - | - | - | . | .
Cc1cccc(N2CCN(C(=O)c3cc4c(=O)n(C)c5ccccc5c4n3C)CC2C)c1 (stereo not given) | 52 | - | - | - | - | - | .
CCN(C(=O)N1CCOCC1)c1ccccc1C | - | - | - | - | - | . | .
SMILES | Mdm2-MdmX inh | aSyn UTR inh | Beta cell apopt | A1 inh | CSC inhib | Mdm2-MdmX conf | Full FLuc ctr
COCc1ccc(CN2CCCCC2C(=O)Nc2ccc(Oc3ccccc3)nc2)o1 (stereo not given) | - | - | - | - | - | . | .
Cc1ccc(-c2cc3cccc[n+]3cc2-c2ccc(C)cc2)cc1 | 52.3 | - | 110.4 | - | - | 42.7 | 47.5
COC(=O)N1C(=O)[C@@](c2ccccc2)(C2CCCCC2)N1C(=O)OC | 66.0 | - | - | - | - | 44.6 | 49.5
CCOc1ccc(OCCC(=O)N(CCC2=CCCCC2)c2c(N)n(Cc3ccccc3)c(=O)[nH]c2=O)cc1 | - | - | - | - | - | . | .
CC1CCC(C(C)C)C(OC(=O)Cn2c(-c3ccccc3)[n+](C)c3ccccc32)C1 (stereo not given) | 93 | 77 | 104 | - | - | 94 | 38
COc1ccc(NC(=O)Cn2ncn3nc(-c4ccc(OC)cc4)cc3c2=O)cc1 | 79.6 | - | - | - | - | - | 90.4
O=C(c1ccc(N2CCN(C(=O)c3cccc(F)c3)CC2)cc1)c1cccc(F)c1 | - | - | - | - | - | . | .
CCOc1ccc(S(=O)(=O)N2CCN(C(=O)c3cc([N+](=O)[O-])ccc3N3CCOCC3)CC2)cc1 | 60 | . | - | - | . | - | .
Cc1ccccc1C1c2[nH]c3ccccc3c2CCN1Cc1cccn1-c1ncccn1 (stereo not given) | - | - | - | - | . | . | .
COc1ccc(S(=O)(=O)N(C)C[C@H]2Oc3ccc(NS(=O)(=O)c4cn(C)cn4)cc3C(=O)N([C@H](C)CO)C[C@@H]2C)cc1 | - | . | . | . | . | . | .
CCCn1c(NC(=O)c2ccc(Cl)c(S(=O)(=O)N3CCCC3)c2)nc2ccccc21 | 80.7 | - | . | - | - | 69.1 | 43.1
CN(C(=O)COC(=O)c1ccc2c(c1)OCCO2)C1CCCCC1 | - | . | . | . | . | . | .
Cc1[nH]nc2ncc(C(=O)c3ccccc3O)cc12 | 81 | - | - | - | - | 81 | -
COc1ccccc1NC(=O)CNC(c1ccccc1)c1ccccc1 | - | - | - | - | - | . | .
Cc1cc(C)n(-c2nc(N(c3ccccc3)c3ccccc3)nc(-n3nc(C)cc3C)n2)n1 | 100 | ? | . | - | - | 100 | 58
Cc1ccc(NS(=O)(=O)c2ccc3c(c2)NC(=O)CCS3)c(C)c1 | - | - | - | - | - | . | .
CN(C)/C=N/c1[nH]ncc1C#N | - | - | - | - | - | . | .
COc1ccc(-c2cc(C(=O)OCC(=O)c3ccc(C)c([N+](=O)[O-])c3)c3ccccc3n2)cc1 | - | - | - | - | - | . | .
CC1=NN(c2nc(-c3ccc(C)cc3)cs2)C(=O)C1N=Nc1ccccc1O (stereo not given) | 72 | 63 | - | - | - | 80 | -
CCCCN(CCCC)S(=O)(=O)c1ccc(C(=O)Nc2nnc(COC)o2)cc1 | 59 | 62 | - | - | - | - | .
Cc1ccc(NC(=O)Cn2nnc(C(=O)NCc3cccs3)c2N)c(C)c1 | 69 | - | . | - | - | - | .
COc1ccc(OC)c(Nc2cc(-c3ccccc3)nc(N)n2)c1 | 69 | 68 | - | - | - | 71 | 72
CN(CCC#N)C(=O)COC(=O)c1ccccc1C(=O)c1ccc(Cl)c([N+](=O)[O-])c1 | . | - | - | - | - | . | .
COc1ccccc1-c1nnc(Nc2nc3c(OC)cccc3s2)o1 | 58.9 | 81.5 | - | - | - | 68.2 | 72.3
